Measured values as given in PubChem BioAssay (Tox21).
Results filed as inconclusive are left out. Active and inactive are the calls of the source. Unless noted, calls follow the shape of the dose curve; as a rule, active = well fitted inhibition curve with a large enough effect in the repeat runs (not every such curve was filed as active); inconclusive = weak or mixed curves; inactive = flat fitted curve, though single readings scatter.

test system: not listed separately; test: qHTS assay to identify small molecule agonists of the TGF-beta/Smad signaling pathway - cell viability counter screen (AID 1346829; active = well fitted cell-killing curve with a large enough effect in the repeat runs; also: nearly all actives have a fitted effect of over 45% in size; also: potency is read from the fitted curve at half-maximal effect; as to activity change, negative = cytotoxicity: top concentration of the series differs between compounds); settings: SBE-bla HEK293T viability, CellTiter-Glo luminescence, 5 h; series mostly up to 76.8 µM; activity change, negative = cytotoxicity: at the top concentration
Method in brief: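 HEK 293T SBE-bla line, 5 hr compound exposure at 37 C, multiplexed CellTiter-Glo viability read by luminescence.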
% is scaled to controls: 0 for no effect and ±100 for the full control effect.

Structure (SMILES)	Potency	activity change, negative = cytotoxicity
O=C1C=CC(=O)N1c1ccc(Cc2ccc(N3C(=O)C=CC3=O)cc2)cc1	61.6 µM (active)	–
O=C(OCC1CO1)C1CCCCC1C(=O)OCC1CO1 (stereo not drawn)	–	0.292% (inactive)
Clc1ccc(C(Cn2ccnc2)OCc2ccc(Sc3ccccc3)cc2)c(Cl)c1 (stereo not drawn)	–	0.378% [at 35.3 µM] (inactive)
CCN(C(=O)N(CC)c1ccccc1)c1ccccc1	–	-23.3% (inactive)
CC1(C)CCC(C)(C)c2cc(C(=O)Nc3ccc(C(=O)O)cc3)ccc21	–	12.8% (inactive)
CN(C)CCCOC1(Cc2ccccc2)CCCCCC1	–	-5.62% [at 35.3 µM] (inactive)
COc1cccc2c1C(=O)c1c(O)c3c(c(O)c1C2=O)C[C@@](O)(C(=O)CO)C[C@@H]3O[C@H]1C[C@H](N)[C@H](O[C@@H]2CCCCO2)[C@H](C)O1	–	1.41% [at 35.3 µM] (inactive)
Cc1cc2c(cc1C(F)(F)F)N(C(=O)Nc1ccc(Oc3cccnc3C)nc1)CC2	–	-27.5% (inactive)
CCN(C(=O)c1cc(C)cc(OC[C@H](C)Nc2ccncc2)c1)C(C)C	–	1.81% [at 35.3 µM] (inactive)
CCCCCCCCCCCC[N+](C)(C)CCCCCCCCCCCC	34.7 µM (active)	–
CCCCN1C(=O)[C@@H]([C@H](O)C2CCCCC2)NC(=O)C12CCN(Cc1ccc(Oc3ccc(C(=O)O)cc3)cc1)CC2	–	25% (inactive)
CS(=O)(=O)CCNCc1ccc(-c2ccc3ncnc(Nc4ccc(OCc5cccc(F)c5)c(Cl)c4)c3c2)o1	–	-1.3% [at 35.3 µM] (inactive)
O=C(O)c1cc(O)c2c(c1)C(=O)c1cccc(O)c1C2=O	–	-17.1% (inactive)
O=CC=C(c1ccccc1)c1ccccc1	–	-1.3% (inactive)
Oc1c(Cl)cc(Cl)c2cccnc12	–	9.05% [at 35.3 µM] (inactive)
CC(=O)S[C@@H]1CC2=CC(=O)CC[C@]2(C)[C@H]2CC[C@@]3(C)[C@@H](CC[C@@]34CCC(=O)O4)[C@H]12	–	-7.19% (inactive)

test system: not listed separately; test: qHTS assay to identify small molecule agonists of the TGF-beta/Smad signaling pathway (AID 1346859; active = well fitted activation curve with a large enough effect in the signal ratio in the repeat runs, not every such curve was filed as active; the % refers to the signal ratio); settings: SBE-bla HEK293T, TGF-beta/Smad beta-lactamase reporter, 5 h; series mostly up to 76.8 µM; activation: at the top concentration
Method in brief: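 Reporter line: HEK 293T with stably integrated SBE-controlled beta-lactamase. Compound exposure lasts 5 hr at 37 C and 5% CO2; substrate loading follows for 2 hr at room temperature, with emission read at 460 and 530 nm.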

Structure (SMILES)	activation
Nc1nc2ccccc2n1Cc1ccc(F)cc1	5.19% [at 35.3 µM] (inactive)
N/C(=N\N=C\c1ccc(Cl)cc1)N/N=C/c1ccc(Cl)cc1	4.64% [at 35.3 µM] (inactive)
O=C(Oc1ccccc1)c1ccccc1C(=O)Oc1ccccc1	0.175% (inactive)
Cc1ccc(O)c(C(C)(C)C)c1	-6.95% (inactive)
CC1=NC(C)OC1C (stereo not drawn)	-6.24% (inactive)
CN(C)c1ccc(C2(c3ccc(N(C)C)cc3)OC(=O)c3cc(N(C)C)ccc32)cc1	16.4% (inactive)
CCCC(C)c1ccccc1O (stereo not drawn)	0.801% (inactive)
OCCN1CCN(CC/C=C2/c3ccccc3Sc3ccc(C(F)(F)F)cc32)CC1	-8.47% [at 35.3 µM] (inactive)
CC(C)(C)C1CCC(CC2=C(O)c3ccccc3C(=O)C2=O)CC1 (stereo not drawn)	-6.65% [at 35.3 µM] (inactive)
NC(=O)CC[C@@H]1NC(=O)[C@H](Cc2ccccc2)NC(=O)[C@H](Cc2ccc(O)cc2)NC(=O)CCSSC[C@@H](C(=O)N2CCC[C@H]2C(=O)N[C@@H](CCCN=C(N)N)C(=O)NCC(N)=O)NC(=O)[C@H](CC(N)=O)NC1=O	0.358% [at 35.3 µM] (inactive)
O=C1C=CC(=O)N1c1ccc(Cc2ccc(N3C(=O)C=CC3=O)cc2)cc1	15.1% (inactive)
Clc1ccc(C(Cn2ccnc2)OCc2ccc(Sc3ccccc3)cc2)c(Cl)c1 (stereo not drawn)	3.41% [at 35.3 µM] (inactive)
CCN(C(=O)N(CC)c1ccccc1)c1ccccc1	-10.4% (inactive)
CN(C)CCCOC1(Cc2ccccc2)CCCCCC1	0.335% [at 35.3 µM] (inactive)
COc1cccc2c1C(=O)c1c(O)c3c(c(O)c1C2=O)C[C@@](O)(C(=O)CO)C[C@@H]3O[C@H]1C[C@H](N)[C@H](O[C@@H]2CCCCO2)[C@H](C)O1	0.755% [at 35.3 µM] (inactive)
CCN(C(=O)c1cc(C)cc(OC[C@H](C)Nc2ccncc2)c1)C(C)C	4.72% [at 35.3 µM] (inactive)
O=CC=C(c1ccccc1)c1ccccc1	3.11% (inactive)
O=C(Nc1cccc([N+](=O)[O-])c1)c1cc2ccccc2cc1O	4.28% (inactive)

molecular target: Thyrotropin-releasing hormone receptor (Homo sapiens) (UniProt P34981); test: qHTS assay to identify small molecule antagonists of the thyrotropin-releasing hormone receptor (TRHR) signaling pathway (AID 1346877); settings: TRHR-HEK293, TRH-induced calcium fluorescence, antagonist mode; series mostly up to 51.3 µM; activity, negative = inhibition: at the top concentration
Method in brief: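 Human TRHR in HEK293 cells; inhibition of the intracellular calcium rise triggered by 1 nM TRH was followed by fluorescence over 3 min. Compounds were run at 15 concentrations, three replicates each.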

Thyrotropin-releasing hormone receptor (Homo sapiens), sequence (P34981 whole entry, looked up): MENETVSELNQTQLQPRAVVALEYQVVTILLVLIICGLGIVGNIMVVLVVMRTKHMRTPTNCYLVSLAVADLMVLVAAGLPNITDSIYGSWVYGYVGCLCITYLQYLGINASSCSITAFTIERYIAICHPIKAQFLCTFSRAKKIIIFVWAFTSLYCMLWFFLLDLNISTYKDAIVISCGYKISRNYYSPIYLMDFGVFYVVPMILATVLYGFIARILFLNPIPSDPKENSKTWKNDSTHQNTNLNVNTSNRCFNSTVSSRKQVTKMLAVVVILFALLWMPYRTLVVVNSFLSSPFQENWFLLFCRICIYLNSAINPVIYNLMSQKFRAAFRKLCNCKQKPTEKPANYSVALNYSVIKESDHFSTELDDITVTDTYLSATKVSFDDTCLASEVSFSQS

Structure (SMILES)	activity, negative = inhibition
CC(C)(C)CC(C)(C)c1ccc(O)c(Cc2ccc(Cl)cc2Cl)c1	-3.72% [at 23.6 µM] (inactive)
Nc1nc2ccccc2n1Cc1ccc(F)cc1	-5.1% [at 23.6 µM] (inactive)
N/C(=N\N=C\c1ccc(Cl)cc1)N/N=C/c1ccc(Cl)cc1	1.84% [at 23.6 µM] (inactive)
CCOc1ccc2nc3cc(N)ccc3c(N)c2c1	-0.555% [at 23.6 µM] (inactive)
O=C(Oc1ccccc1)c1ccccc1C(=O)Oc1ccccc1	-5.47% (inactive)
C[n+]1cc2c3c(ccc2c2ccc4cc5c(cc4c21)OCO5)OCO3	3.07% [at 10.5 µM] (inactive)
CN(C)c1ccc(C2(c3ccc(N(C)C)cc3)OC(=O)c3cc(N(C)C)ccc32)cc1	22.2% (inactive)
CCCC(C)c1ccccc1O (stereo not drawn)	3.67% (inactive)
CNc1ccc(O)cc1	-0.0628% (inactive)
Clc1ccc(C(Cn2ccnc2)OCc2ccc(Sc3ccccc3)cc2)c(Cl)c1 (stereo not drawn)	-0.206% [at 23.6 µM] (inactive)
CC1(C)CCC(C)(C)c2cc(C(=O)Nc3ccc(C(=O)O)cc3)ccc21	-7.05% (inactive)
CN(C)CCCOC1(Cc2ccccc2)CCCCCC1	-1.36% [at 23.6 µM] (inactive)
COc1cccc2c1C(=O)c1c(O)c3c(c(O)c1C2=O)C[C@@](O)(C(=O)CO)C[C@@H]3O[C@H]1C[C@H](N)[C@H](O[C@@H]2CCCCO2)[C@H](C)O1	-0.146% [at 23.6 µM] (inactive)
CCN(C(=O)c1cc(C)cc(OC[C@H](C)Nc2ccncc2)c1)C(C)C	4.94% [at 23.6 µM] (inactive)
CCCCCCCCCCCC[N+](C)(C)CCCCCCCCCCCC	-0.729% (inactive)
CCCCN1C(=O)[C@@H]([C@H](O)C2CCCCC2)NC(=O)C12CCN(Cc1ccc(Oc3ccc(C(=O)O)cc3)cc1)CC2	0.375% (inactive)
CS(=O)(=O)CCNCc1ccc(-c2ccc3ncnc(Nc4ccc(OCc5cccc(F)c5)c(Cl)c4)c3c2)o1	-4.85% [at 23.6 µM] (inactive)
O=C(Nc1cccc([N+](=O)[O-])c1)c1cc2ccccc2cc1O	-12.2% (inactive)
CC(=O)S[C@@H]1CC2=CC(=O)CC[C@]2(C)[C@H]2CC[C@@]3(C)[C@@H](CC[C@@]34CCC(=O)O4)[C@H]12	2.46% (inactive)
